The supplement of paper PMC12067093, “Discovery and optimisation of a covalent ligand for TRIM25 and its application to targeted protein ubiquitination” (Chemical Science, 2025)
Targets with the largest changes are over-represented here; the source holds about 21,000 in all.

What follows are targets tested with CC1Cc2ccccc2N1C(=O)C1CCCN(C1)C(=O)CCl (mixture of isomers) [TRIM25 ligand 11 (diastereomer mixture)] (assay: probe-labelled cysteine peptide fold change vs DMSO (competition) (log2 fold change); higher = less target engagement (more negative = stronger competition)). Conditions: 10 µM; THP-1; incubation time: 4 h.
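Also: competitive chemoproteomic profiling in live THP-1 cells with an iodoacetamide desthiobiotin (IA-DTB) probe, comparing probe-labelled peptide intensities in compound-treated cells against DMSO-treated controls.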

UniProt P09234, sequence (P09234 whole entry, looked up): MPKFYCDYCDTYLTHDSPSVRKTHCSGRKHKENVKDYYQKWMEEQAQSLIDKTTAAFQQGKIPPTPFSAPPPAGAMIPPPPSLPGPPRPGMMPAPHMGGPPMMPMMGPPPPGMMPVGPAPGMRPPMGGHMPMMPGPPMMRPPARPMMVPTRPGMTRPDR
UniProt Q99590, sequence (Q99590 whole entry, looked up): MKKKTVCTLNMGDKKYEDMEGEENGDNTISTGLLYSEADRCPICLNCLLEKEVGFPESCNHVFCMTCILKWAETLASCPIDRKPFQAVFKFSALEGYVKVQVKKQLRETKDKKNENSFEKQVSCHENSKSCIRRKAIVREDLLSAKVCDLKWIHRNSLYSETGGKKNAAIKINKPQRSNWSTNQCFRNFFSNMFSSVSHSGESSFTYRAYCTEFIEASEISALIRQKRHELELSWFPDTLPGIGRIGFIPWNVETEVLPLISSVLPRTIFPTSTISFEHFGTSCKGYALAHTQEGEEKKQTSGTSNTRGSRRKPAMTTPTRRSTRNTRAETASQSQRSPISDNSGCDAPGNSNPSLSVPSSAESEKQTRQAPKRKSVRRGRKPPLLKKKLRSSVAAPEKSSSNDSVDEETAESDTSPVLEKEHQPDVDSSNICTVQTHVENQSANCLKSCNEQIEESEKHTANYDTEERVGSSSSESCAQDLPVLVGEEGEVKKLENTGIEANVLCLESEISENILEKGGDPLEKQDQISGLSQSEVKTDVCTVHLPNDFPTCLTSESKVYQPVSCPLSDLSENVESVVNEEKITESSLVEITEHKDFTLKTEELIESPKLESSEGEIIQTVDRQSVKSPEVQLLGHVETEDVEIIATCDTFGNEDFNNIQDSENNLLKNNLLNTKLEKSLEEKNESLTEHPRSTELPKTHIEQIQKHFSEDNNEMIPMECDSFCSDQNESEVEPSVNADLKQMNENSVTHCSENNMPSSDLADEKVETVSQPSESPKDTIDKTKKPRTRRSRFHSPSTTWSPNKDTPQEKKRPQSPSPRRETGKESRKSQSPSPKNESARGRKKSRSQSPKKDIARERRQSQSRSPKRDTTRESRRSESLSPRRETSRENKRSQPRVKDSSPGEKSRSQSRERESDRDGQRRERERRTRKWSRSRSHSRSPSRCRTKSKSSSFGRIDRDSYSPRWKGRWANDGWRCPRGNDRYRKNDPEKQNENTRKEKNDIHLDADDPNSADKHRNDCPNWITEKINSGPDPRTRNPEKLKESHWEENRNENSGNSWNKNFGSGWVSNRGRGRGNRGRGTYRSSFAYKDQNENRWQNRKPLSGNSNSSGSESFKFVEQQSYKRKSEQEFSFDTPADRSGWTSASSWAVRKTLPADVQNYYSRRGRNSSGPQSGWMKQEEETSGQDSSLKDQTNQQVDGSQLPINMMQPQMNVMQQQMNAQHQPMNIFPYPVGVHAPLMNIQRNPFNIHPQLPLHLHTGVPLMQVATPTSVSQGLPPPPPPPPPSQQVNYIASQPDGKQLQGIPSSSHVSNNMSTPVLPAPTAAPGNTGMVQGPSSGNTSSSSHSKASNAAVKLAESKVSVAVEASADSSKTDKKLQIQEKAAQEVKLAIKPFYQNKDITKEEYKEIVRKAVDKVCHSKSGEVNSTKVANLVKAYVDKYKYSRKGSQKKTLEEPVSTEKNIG
UniProt Q5M775, sequence (Q5M775 whole entry, looked up): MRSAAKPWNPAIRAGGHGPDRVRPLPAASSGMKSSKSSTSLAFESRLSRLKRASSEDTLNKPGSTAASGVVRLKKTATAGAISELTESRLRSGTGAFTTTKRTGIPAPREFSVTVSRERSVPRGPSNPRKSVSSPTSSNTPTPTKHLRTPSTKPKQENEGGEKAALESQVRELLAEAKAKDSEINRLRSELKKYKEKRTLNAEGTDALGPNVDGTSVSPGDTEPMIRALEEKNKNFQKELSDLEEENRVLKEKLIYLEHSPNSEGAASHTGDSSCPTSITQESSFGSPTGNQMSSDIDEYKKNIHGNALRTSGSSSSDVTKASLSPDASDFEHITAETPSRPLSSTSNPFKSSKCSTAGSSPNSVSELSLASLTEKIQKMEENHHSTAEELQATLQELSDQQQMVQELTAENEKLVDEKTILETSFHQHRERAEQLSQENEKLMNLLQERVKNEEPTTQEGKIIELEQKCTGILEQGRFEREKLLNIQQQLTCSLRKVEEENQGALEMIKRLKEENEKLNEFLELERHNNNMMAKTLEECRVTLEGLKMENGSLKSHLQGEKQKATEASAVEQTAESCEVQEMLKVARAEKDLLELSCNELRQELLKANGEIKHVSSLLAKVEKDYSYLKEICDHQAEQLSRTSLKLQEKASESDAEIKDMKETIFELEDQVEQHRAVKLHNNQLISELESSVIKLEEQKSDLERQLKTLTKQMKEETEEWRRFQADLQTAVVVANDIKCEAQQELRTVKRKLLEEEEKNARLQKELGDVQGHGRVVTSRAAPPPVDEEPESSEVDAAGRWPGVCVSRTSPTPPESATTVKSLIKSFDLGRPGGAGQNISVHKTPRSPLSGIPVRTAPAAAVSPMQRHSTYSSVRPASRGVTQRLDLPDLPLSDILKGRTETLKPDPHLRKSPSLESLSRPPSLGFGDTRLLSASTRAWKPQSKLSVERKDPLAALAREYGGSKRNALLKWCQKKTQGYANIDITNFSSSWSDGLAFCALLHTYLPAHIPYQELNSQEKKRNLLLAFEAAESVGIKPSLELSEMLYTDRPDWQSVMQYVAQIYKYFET
UniProt Q15758, sequence (Q15758 whole entry, looked up): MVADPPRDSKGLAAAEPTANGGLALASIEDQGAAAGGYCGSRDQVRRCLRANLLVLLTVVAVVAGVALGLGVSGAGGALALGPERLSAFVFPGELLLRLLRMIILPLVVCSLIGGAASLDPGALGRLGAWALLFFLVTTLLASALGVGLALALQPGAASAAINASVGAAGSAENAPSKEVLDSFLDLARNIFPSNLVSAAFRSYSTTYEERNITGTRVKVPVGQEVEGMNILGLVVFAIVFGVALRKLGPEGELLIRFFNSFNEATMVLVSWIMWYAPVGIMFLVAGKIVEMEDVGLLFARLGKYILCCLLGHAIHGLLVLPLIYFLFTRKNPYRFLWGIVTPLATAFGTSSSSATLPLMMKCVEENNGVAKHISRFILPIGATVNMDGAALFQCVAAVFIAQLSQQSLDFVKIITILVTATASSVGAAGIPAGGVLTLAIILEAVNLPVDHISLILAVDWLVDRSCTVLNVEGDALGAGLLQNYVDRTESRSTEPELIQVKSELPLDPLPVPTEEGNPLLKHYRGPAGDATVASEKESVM
UniProt Q9Y6M7, sequence (Q9Y6M7 whole entry): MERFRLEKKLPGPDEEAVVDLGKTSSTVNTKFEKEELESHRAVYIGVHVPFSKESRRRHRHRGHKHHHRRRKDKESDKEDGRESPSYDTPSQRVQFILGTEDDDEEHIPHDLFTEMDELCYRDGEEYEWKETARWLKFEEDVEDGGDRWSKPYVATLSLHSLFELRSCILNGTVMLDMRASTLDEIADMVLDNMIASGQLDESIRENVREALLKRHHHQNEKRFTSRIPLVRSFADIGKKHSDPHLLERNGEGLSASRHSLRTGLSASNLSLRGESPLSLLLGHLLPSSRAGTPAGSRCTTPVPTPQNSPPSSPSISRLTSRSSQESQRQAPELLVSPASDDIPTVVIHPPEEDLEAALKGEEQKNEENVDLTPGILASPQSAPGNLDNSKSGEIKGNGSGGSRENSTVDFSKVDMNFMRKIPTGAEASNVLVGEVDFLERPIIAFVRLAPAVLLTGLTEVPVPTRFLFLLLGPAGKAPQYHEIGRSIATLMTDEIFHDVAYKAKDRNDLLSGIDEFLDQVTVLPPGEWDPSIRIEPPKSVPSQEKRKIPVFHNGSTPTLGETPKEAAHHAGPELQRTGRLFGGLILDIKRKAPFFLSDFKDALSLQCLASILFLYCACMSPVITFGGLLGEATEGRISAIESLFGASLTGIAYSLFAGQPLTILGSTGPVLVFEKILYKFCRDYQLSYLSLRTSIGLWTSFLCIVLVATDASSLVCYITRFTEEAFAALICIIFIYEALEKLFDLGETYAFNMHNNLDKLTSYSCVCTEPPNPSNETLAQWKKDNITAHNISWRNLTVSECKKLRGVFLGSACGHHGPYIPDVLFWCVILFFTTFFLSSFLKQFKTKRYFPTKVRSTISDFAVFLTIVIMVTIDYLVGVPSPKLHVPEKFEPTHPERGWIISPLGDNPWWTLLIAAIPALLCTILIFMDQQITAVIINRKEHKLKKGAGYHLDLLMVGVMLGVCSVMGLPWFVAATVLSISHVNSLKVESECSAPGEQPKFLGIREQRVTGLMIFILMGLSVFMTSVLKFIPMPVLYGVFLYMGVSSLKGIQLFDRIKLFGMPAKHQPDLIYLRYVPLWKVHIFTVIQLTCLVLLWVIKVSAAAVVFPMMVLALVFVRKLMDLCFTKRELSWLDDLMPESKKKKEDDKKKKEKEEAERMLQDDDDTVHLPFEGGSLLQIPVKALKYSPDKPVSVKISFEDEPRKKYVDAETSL
UniProt P34896, sequence (P34896 whole entry, looked up): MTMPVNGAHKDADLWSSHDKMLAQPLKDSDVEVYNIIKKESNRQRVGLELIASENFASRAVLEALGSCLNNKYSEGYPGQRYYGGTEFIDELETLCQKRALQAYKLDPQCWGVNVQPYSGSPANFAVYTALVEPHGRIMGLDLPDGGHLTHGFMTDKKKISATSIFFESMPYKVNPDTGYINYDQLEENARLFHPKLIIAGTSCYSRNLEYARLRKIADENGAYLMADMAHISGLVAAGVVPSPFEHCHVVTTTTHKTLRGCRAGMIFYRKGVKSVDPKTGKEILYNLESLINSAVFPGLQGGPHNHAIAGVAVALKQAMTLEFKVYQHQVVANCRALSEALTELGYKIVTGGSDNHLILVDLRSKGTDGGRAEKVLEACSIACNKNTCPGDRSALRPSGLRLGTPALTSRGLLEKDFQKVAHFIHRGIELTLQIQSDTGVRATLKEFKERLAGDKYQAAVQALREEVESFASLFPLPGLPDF

Target	probe-labelled cysteine peptide fold change
SLC4A7_Q9Y6M7_120_VQFILGTEDDDEEHIPHDLFTEMDELCYR (UniProt Q9Y6M7)	0.222
SHMT1_P34896_335_VYQHQVVANCR (UniProt P34896)	0.0178
SPECC1_Q5M775_633_EICDHQAEQLSR (UniProt Q5M775)	-0.00943
SLC1A5_Q15758_467_SCTVLNVEGDALGAGLLQNYVDR (UniProt Q15758)	-0.0169
SIGIRR_Q6IA17_174_LYDAYVSYSDCPEDR (UniProt Q6IA17)	0.24
RREB1_Q92766_291_DAMGRPFIQNNPSIPAGFHDLGFTDFSCR (UniProt Q92766)	-0.104
SON_P18583_1551_EMEHNTVCAAGTSPVGEIGEEK (UniProt P18583)	0.0276
SRP68_Q9UHB9_173_LCESNR (UniProt Q9UHB9)	0.14
SMG7_Q92540_537_NLSNNCDTGEKPVVTFK (UniProt Q92540)	-0.036
SNUPN_O95149_356_GSSHSPDHPGCLMEN (UniProt O95149)	0.0268
SNRPC_P09234_25_KTHCSGR (UniProt P09234)	-0.332
SNUPN_O95149_199_GHPFYDCQTDFR (UniProt O95149)	0.47
SIAE_Q9HAT2_367_MPNTFMAVAMDLCDRDSPFGSIHPR (UniProt Q9HAT2)	-0.176
SMN2_Q16637_60_NGDICETSGKPK (UniProt Q16637)	-0.146
SETDB1_Q15047_385_RCEWIYR (UniProt Q15047)	0.156
SCAF11_Q99590_566_VYQPVSCPLSDLSENVESVVNEEK (UniProt Q99590)	-0.0494
